U2OS ROS induce: raises reactive oxygen species in U2OS cancer cells; ROS induction (% of piperlongumine), % at 10 µM; U2OS ROS induction, H2DCF-DA fluorescence; 46,000 tested, 2% active; in the data active means ROS induction above about 79%, passing the limit was not always enough;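 further: 0% = DMSO vehicle median and 100% = reference compound median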
Starred values were filed as active, the others as inactive. The sample as a whole holds a higher share of hits than the screen did.

SMILES	U2OS ROS induce
CC(C)(C)C1CCc2c(sc(NC(=O)CN3CCOCC3)c2C#N)C1 (stereo not given)	-3.6
N#Cc1cc2c(nc1SCCS(=O)(=O)c1nc3ccccc3s1)CCCC2	9.9
COc1ccc([Si](C)(C)[C@@H]2[C@@H](CCn3cc([C@H](O)c4ccccc4)nn3)O[C@]3(C(=O)N(Cc4cccc(N5CCOC5=O)c4)c4ccccc43)[C@H]2C)cc1	116.3*
COc1ccc(S(=O)(=O)N(C)C[C@@H]2Oc3ccc(NS(=O)(=O)c4cn(C)cn4)cc3CC(=O)N([C@@H](C)CO)C[C@@H]2C)cc1	-6.0
C=CCN1C(=O)[C@@]2(O[C@@H](CCn3cc(CCO)nn3)[C@H]([Si](C)(C)c3ccc(OC)cc3)[C@H]2C)c2cc(N3CCOC3=O)ccc21	44.8
COC(CNC(=O)c1cnn2c(C)c(Cc3c(C)cc(C)cc3C)c(C)nc12)OC	55.8
O=C(Nc1ccccc1)Nc1ccc(S(=O)(=O)Nc2ccc(F)cc2)cc1	2.2
Cc1ccc(-c2cn3c4ccccc4nc3n2CCN2CCOCC2)cc1	36.2
FC(F)(F)C1(C(F)(F)F)N=C(c2ccccc2)NC(c2ccccc2)=N1	4.2
Cc1cc(C)c(C#N)c(SCCS(=O)(=O)Cc2ccc(Cl)cc2)n1	-5.6
COc1cc(NS(=O)(=O)c2ccc(NC(=O)c3cccc4ccccc34)cc2)ncn1	0.5
C[C@@H]1CCCCO[C@@H](CN(C)S(=O)(=O)c2ccccc2)[C@@H](C)CN([C@H](C)CO)C(=O)c2cc(NS(=O)(=O)c3ccc(Cl)cc3)ccc2O1	113.0*
CCOC(=O)c1c2c(n3ccccc13)C(=O)c1ccccc1C2=O	209.9*
CCc1ccc(/C=C2\Sc3ccccc3N(CC(=O)O)C2=O)cc1	15.3
COc1ccc(-c2cc(-c3ccccc3)c(C#N)c(SC3CCCCC3O)n2)cc1 (stereo not given)	40.6
Cc1ccc(OCCN2CCN(c3cc(C)c(C#N)c4nc5ccccc5n34)CC2)cc1	100.2*
CC/C=C\CC1C(=O)C=C/C1=C/CCCCCCC(=O)O (stereo not given)	15.4
Cc1ccc2nc(Nc3nc(CSc4nc5ccccc5s4)cc(=O)[nH]3)nc(C)c2c1	165.7*
COc1cccc(Nc2nnc(-c3cc4cccc(OC)c4oc3=O)s2)c1	-10.0
COc1cc(/C=C/C(=O)O)cc(OC)c1OC	-13.0
COc1ccc(OC)c(NC(=O)C2=C(C)NC(=O)NC2c2ccc(OC)cc2OC)c1 (stereo not given)	8.0
COc1ccc(NC(=O)O[C@H]2[C@@H]3OC(=O)[C@H](Cc4ccccc4)C/C=C/C[C@@H](Cc4ccccc4)C(=O)O[C@H]3[C@@H](OC)O[C@@H]2CO)cc1	36.4
C[C@H](CO)N1C[C@H](C)[C@@H](CN(C)Cc2ccc(C(=O)O)cc2)Oc2c(NC(=O)c3ccc(-c4nccs4)cc3)cccc2C1=O	-7.2
COc1ccc([Si](C)(C)[C@H]2[C@H](CCn3cc(CCO)nn3)O[C@@]3(C(=O)N(Cc4cccc(N5CCOC5=O)c4)c4ccccc43)[C@@H]2C)cc1	106.8*
COc1ccc(-c2cc(-c3ccccc3)nc(SCC(=O)N3CCCCC3)c2C#N)cc1	54.4
SMILES	U2OS ROS induce
C[C@H]1CN([C@@H](C)CO)C(=O)Cc2cc(NS(=O)(=O)c3ccc(Cl)cc3)ccc2O[C@H]1CN(C)Cc1ccc2c(c1)OCO2	14.4
Cc1cc(C)c(OCC(=O)Nc2cccc(NC(=O)c3ccco3)c2)c(Br)c1	175.9*
C[C@H](CO)N1C[C@H](C)[C@H](CN(C)Cc2ccccc2)Oc2ccc(NC(=O)Nc3cccc4ccccc34)cc2CC1=O	2.7
CC(C)(C)NC(=O)CSc1nc2ccccc2[nH]1	-2.5
CCOc1ccc(-n2nc3ccc(NC(=O)COc4ccccc4Cl)cc3n2)cc1	25.6
Cc1noc(C)c1NC(=O)N(C)C[C@H]1Oc2c(NC(=O)Nc3ccc4c(c3)OCO4)cccc2C(=O)N([C@H](C)CO)C[C@H]1C	-5.1
COc1ccc([N+](=O)[O-])cc1N(CC(=O)Nc1cccc(C)c1)S(C)(=O)=O	-2.7
Cc1ccc(NC(=O)COc2ccc(Cl)cc2C)c([N+](=O)[O-])c1	9.0
Cc1cccc(-n2c(SCC(=O)Nc3ccc(Br)cc3F)nnc2-c2ccccc2)c1	-7.2
Cc1noc(C)c1NC(=O)N(C)C[C@@H]1Oc2c(NC(=O)Nc3ccc4c(c3)OCO4)cccc2C(=O)N([C@@H](C)CO)C[C@H]1C	115.5*
C/C=C/[C@H](CCn1cc([C@H](O)c2ccccc2)nn1)[Si](C)(C)c1ccc(OC)cc1	109.7*
Cc1noc(C)c1S(=O)(=O)Nc1ccc2c(c1)C(=O)N([C@H](C)CO)C[C@@H](C)[C@@H](CN(C)Cc1ccc3c(c1)OCO3)O2	11.0
CC1CCCCN1S(=O)(=O)Cc1ccccc1 (stereo not given)	-5.3
O=C(Nc1sccc1C(=O)N1CCOCC1)c1cc2ccccc2oc1=O	0.3
COc1ccc(S(=O)(=O)N(C)C[C@@H]2Oc3c(NC(=O)c4ccc(-c5nccs5)cc4)cccc3C(=O)N([C@@H](C)CO)C[C@H]2C)cc1	-11.0
COc1ccc(CN(C)C[C@@H]2Oc3ccc(NC(=O)CCN4CCOCC4)cc3CC(=O)N([C@H](C)CO)C[C@H]2C)cc1	120.9*
C[C@@H]1CN([C@H](C)CO)C(=O)c2cccc(NC(=O)c3ccc(-c4nccs4)cc3)c2O[C@@H]1CN(C)Cc1ccc(C(=O)Nc2ccccc2N)cc1	213.8*
Clc1ccccc1OCCSc1nnc(-c2cccnc2)n1-c1ccccc1	33.8
Cc1cccc(-n2c(C)nc3cc(C(=O)NCc4ccc(F)cc4)ccc32)c1	35.6
C[C@@H]1CN([C@@H](C)CO)C(=O)Cc2cc(NC(=O)NC3CCCCC3)ccc2O[C@@H]1CN(C)Cc1ccccc1	27.8
C[C@H]1CN([C@@H](C)CO)C(=O)c2cc(NS(=O)(=O)c3ccccc3)ccc2O[C@@H]1CN(C)Cc1ccc(C(=O)O)cc1	-5.5
C[C@@H]1CN([C@@H](C)CO)C(=O)Cc2cc(NC(=O)CCN3CCOCC3)ccc2O[C@@H]1CN(C)Cc1ccc(Oc2ccccc2)cc1	63.7
O=C(CN1C(=O)c2ccccc2C1=O)Nc1ccc(S(=O)(=O)N2CCCCCC2)cc1	-11.0
O=C1c2ccccc2NC(c2ccccc2)N1N=C1CCCCCC1 (stereo not given)	95.8*
COc1ccc(-c2nnc(SCC(=O)Nc3cc(OC)ccc3OC)n2-c2ccccc2C)cc1	19.7
SMILES	U2OS ROS induce
C[C@H](CO)N1C[C@H](C)[C@@H](CN(C)C(=O)Nc2cccc3ccccc23)Oc2ccc(NC(=O)CCC(F)(F)F)cc2C1=O	-4.9
C[C@@H]1CN([C@H](C)CO)C(=O)Cc2cc(NS(=O)(=O)c3ccc(F)cc3)ccc2O[C@H]1CN(C)Cc1ccc2c(c1)OCO2	129.3*
O=C1N=c2ccccc2=N/C1=N\C(=S)Nc1ccccc1	3.0
C[C@@H]1CCCCO[C@@H](CN(C)S(=O)(=O)c2ccc(Cl)cc2)[C@@H](C)CN([C@H](C)CO)C(=O)c2cc(NC(=O)c3ccncc3)ccc2O1	11.1
CCOC(=O)c1c(/N=C/C2C(=O)c3ccccc3C2=O)sc(C)c1C	-11.4
Cc1ccc(COc2ccc(/C=C3/C(=N)N4C=CSC4=NC3=O)cc2Br)cc1	-4.2
Cc1ccc(SCc2cc(=O)[nH]c(Nc3nc(C)c4ccccc4n3)n2)cc1	-13.7
Cc1cc(C)c(NC(=O)c2cc(S(=O)(=O)N3CCc4ccccc43)ccc2F)c(C)c1	11.4
COc1ccc(S(=O)(=O)N(C)CC(=O)Nc2ccccc2Br)cc1Cl	111.8*
Cc1nc2ccccc2n1CC(O)COc1ccc(C(C)C)cc1 (stereo not given)	1.7
C[C@H](CO)N1C[C@H](C)[C@H](CN(C)Cc2ccc(C(F)(F)F)cc2)Oc2c(NC(=O)CCCCCC(=O)Nc3ccccc3N)cccc2C1=O	66.7
C[C@H]1CN([C@@H](C)CO)C(=O)Cc2cc(NC(=O)CCN3CCOCC3)ccc2O[C@H]1CN(C)C	1.7
C[C@@H]1CCCCO[C@H](CN(C)Cc2ccc3c(c2)OCO3)[C@@H](C)CN([C@H](C)CO)C(=O)c2cc(NS(=O)(=O)c3ccc(Cl)cc3)ccc2O1	31.7
O=C(Nc1cc(Cl)cc(Cl)c1)N1CCC(n2cccc2)CC1	-4.1
C[C@H]1CN([C@@H](C)CO)C(=O)Cc2cc(NC(=O)NC3CCCCC3)ccc2O[C@@H]1CN(C)Cc1ccc(C(=O)O)cc1	9.7
Nc1nc(SCC(=O)Nc2ccccc2C(F)(F)F)n[nH]1	-4.1
O=C(CSc1nc(-c2ccc(F)cc2)cs1)Nc1ccc(N2CCOCC2)c(Cl)c1	16.1
CCOC(=O)c1ccccc1NC(=O)Cn1c(-c2cccs2)noc1=O	-13.5
O=C(CC(NS(=O)(=O)c1ccc(Br)cc1)c1ccco1)NC1CC1 (stereo not given)	-7.0
CS/C(NC1CCCCC1)=C(/C#N)S(=O)(=O)c1ccc(Cl)cc1	44.7
Cc1noc(C)c1S(=O)(=O)Nc1ccc2c(c1)C(=O)N([C@H](C)CO)C[C@@H](C)[C@@H](CN(C)Cc1ccc(Cl)c(Cl)c1)O2	101.3*
COc1cccc(CNc2nc3ccccc3n2C)c1OC	-3.4
